Assay outcomes: PubChem, National Center for Advancing Translational Sciences (NCATS)
SARS PLP yeast: qHTS of Yeast-based Assay for SARS-CoV PLP; S. cerevisiae expressing SARS-CoV PLpro, growth rescue; Potency, µM (top dose mostly 32.9 µM), inactives show top-dose activity, positive = growth rescue, most hits filed as activators; hit rate 0.19% among 330,000; calls by dose curve; further: 0% is about no effect; nearly all actives have a fitted effect of over 55% in size
Sm TGR block: qHTS Assay for the Inhibitors of Schistosoma Mansoni Peroxiredoxins. Schistosoma mansoni thioredoxin glutathione reductase (TGR), Q962Y6. purified TGR, DTNB reduction, TNB absorbance 405 nm. Potency, µM (titrated, usually from 114 µM), for the others: at the highest dose activity change, negative = inhibition, actives largely listed as inhibitors. hit rate 3% among 360,000; active means well fitted inhibition curve with a large enough effect; inconclusive means small, poorly fitted or top-dose-only effect; inactive means no such curve, though single readings can be large or run the other way; further: on the % scale 0 is the no-effect control and ±100 the full control effect; nearly all actives have a fitted effect of over 60% in size
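Kinetic colorimetric format: TGR-catalysed, NADPH-driven DTNB reduction monitored via TNB absorbance. Enzyme dispensed at 20 nM; compound exposure 15 min at room temperature before reaction start.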
* hit, by the source's call; ? = inconclusive; . = no result shown. The list is not random: actives were taken first. Their share in the collection is about 3%. Potency means the concentration at half of the fitted maximal effect.

SMILES	SARS PLP yeast	Sm TGR block
CC(c1ccncn1)N(C)Cc1nc(-c2ccc(C(F)(F)F)cc2)no1 (centres undefined)	0%	8%
O=C(CSCc1cnn(-c2ccccc2)c1-n1cccc1)NCc1ccccc1F	.	0%
CCOC(=O)N1CCN(S(=O)(=O)c2ccc(C(=O)N(CCN(C)C)c3nc4ccc(Cl)cc4s3)cc2)CC1	-3%	-1%
O=Cc1[nH]c2ccccc2c1N(C(=O)CCl)c1ccccc1	-2%	0.89µM*
Cn1cnc(C(=O)N2CCN(C(=O)OC(C)(C)C)CC2)c1C(=O)N1CCN(C(=O)OC(C)(C)C)CC1	-14%	22µM*
O=C(Nc1ccc2oc(-c3ccc4ccccc4c3)nc2c1)c1cc(Cl)ccc1Cl	.	3%
COC(=O)c1ccccc1NC(=O)Cn1c(=O)n(CCCCC(=O)NCc2ccc3c(c2)OCO3)c(=O)c2ccccc21	.	-2%
CC(=O)N1CCN(CC(=O)c2ccc(Br)cc2)CC1	-23%	-6%
c1ccc(Cn2c(SCc3nc4ccccc4s3)nnc2-c2ccco2)cc1	-9%	13µM*
Cn1c(=O)c2c(nc(NN=C3CCCCC3)n2C)n(C)c1=O	0%	13µM*
COc1ccc(N2CSC3=C(C#N)C(c4cccs4)CC(=O)N3C2)cc1 (centres undefined)	5%	22µM*
O=C(Oc1c(Cl)cc(Cl)c2cccnc12)N1CCCCC1	-2%	5%
O=C(NCCc1ccccn1)c1cccc(S(=O)(=O)N2CCc3ccccc32)c1	-1%	40µM*
COc1cccc(N2CC(NC(=O)c3ccc4c(c3)OCO4)CC2=O)c1 (centres undefined)	.	-2%
Cc1c(Cl)cccc1NC(=O)CCn1cnnn1	.	-3%
CC(/C=C/c1ccco1)=N\NC(=O)C(O)c1ccccc1 (centres undefined)	3%	?
CCOC(=O)C1CCN(C(=O)CS(=O)Cc2nc(-c3ccc(C)cc3)oc2C)CC1 (centres undefined)	10%	4µM*
COc1ccc(N2C(=O)CS(=O)(=O)C23C(=O)N(Cc2c(F)cccc2Cl)c2ccccc23)cc1 (centres undefined)	.	9%
O=C(OCc1cc(=O)n2nc(-c3cccs3)sc2n1)c1ccccc1Br	.	2%
CC(=O)N1CCc2cc(C(=O)CN3CCN(c4ccccc4F)CC3)ccc21	8%	?
COc1ccc2[nH]c3c(c2c1)CCNC3C (centres undefined)	?	-25%
COc1ccc(NC(=O)Cn2c(CCC(=O)O)ccc2-c2ccccc2)cc1Cl	.	-23%
Cc1ccc(CN2c3ccccc3S(=O)(=O)c3ccccc32)cc1	.	-1%
CCc1ccc(NC(=O)C(Cc2ccccc2)NS(=O)(=O)c2ccc3c(c2)c(=O)n(C)c(=O)n3C)cc1 (centres undefined)	.	-5%
CC1(C)CC(=O)C(CC2=C(O)CC(C)(C)CC2=O)=C(O)C1	5%	2.8µM*
SMILES	SARS PLP yeast	Sm TGR block
COc1ccc(-c2nc(S(=O)(=O)c3ccc(C)cc3)c(NCc3ccccc3)o2)cc1	.	13µM*
CC(=O)n1cc([C@@H]2C=C(C(=O)NCc3ccccc3)O[C@H](OCc3ccc(CO)cc3)C2)c2ccccc21	12%	50µM*
CCOc1cc(/C=N/Nc2nnc(C)n2N)ccc1O	-7%	50µM*
Nc1nn(-c2ccccc2)nc1C(=O)OCc1c(F)cccc1Cl	.	13%
Cc1cc(N(C)Cc2ccccc2)n2nc(-c3ccc(C(C)(C)C)cc3)nc2n1	.	-12%
O=C1COc2cc(S(=O)(=O)NCc3ccco3)c(Cl)cc2N1	1%	16µM*
O=C(O)c1ccc(NC(=S)NC(=O)c2cncc(Br)c2)cc1	12%	11µM*
COc1cc(-c2noc(-c3ccc(N4CCOCC4)c([N+](=O)[O-])c3)n2)cc(OC)c1OC	.	-31%
CCOC(=O)C(=O)NCC(c1ccco1)S(=O)(=O)c1cccs1 (centres undefined)	-1%	2.5µM*
CC(C)Cc1nn2c(=O)cc(COC(=O)c3cccc(NC(=O)c4cccs4)c3)nc2s1	.	4%
CN1C(=O)NC(=O)/C(=C/c2ccc(C(=O)O)cc2)C1=O	1%	-29%
O=C1CC(c2nnc(Cc3ccc(F)cc3Cl)o2)CN1c1ccccc1 (centres undefined)	.	-5%
O=C(c1cc(-c2cccc(Cl)c2)on1)N1CCCCCC1	0%	3%
CCC1=C/C(=C/c2sc3ccccc3[n+]2CC)CC(C)(C)C1	-6%	1.8µM*
CCNC(=S)Nc1ccc(N(c2ccccc2)C(C)C)cc1	0%	-12%
Cc1ccc(C(C)C)c(OCC(=O)Nc2ccc(-c3nc4ncccc4o3)cc2C)c1	.	6%
O=C(CCl)N(C/C=C/c1ccccc1)c1ccc2c(c1)OCCO2	-7%	7.1µM*
COc1ccc(CN(C(=O)c2ccco2)c2ccc(Br)cc2)cc1OC	10%	-12%
O=C(c1ccc(S(=O)(=O)Cc2ccccc2F)c([N+](=O)[O-])c1)N1CCCC1	-1%	10µM*
CCNC(=S)NNC(=O)c1ccccc1Cl	9%	1%
CCCc1nn2c(=O)cc(COC(=O)c3cccs3)nc2s1	.	-8%
COc1ccc(C2=C(N3CCN(c4cccc(C)c4C)CC3)c3ccccc3C2=O)cc1	.	-30%
O=[N+]([O-])c1ccc(/C=[N+](\[O-])CCO)o1	-1%	?
O=c1[nH]c(=O)n(CCC2=CCCCC2)c(O)c1C=NCCN1CCNCC1	-7%	10µM*
CCOc1ccc(NC(=S)Nc2cccnc2)cc1	12%	?
SMILES	SARS PLP yeast	Sm TGR block
COc1ccccc1NC(=O)CSc1ccc(-c2cccs2)nn1	-6%	13%
CCC(=O)C1=C(c2ccc(F)cc2)N(C(=O)CC)n2c(nnc2C2CCCCC2)S1	.	16%
CC(C)Nc1cc(N2CCN(C3CCCCC3)CC2)c2noc3c2c1C(=O)c1ccccc1-3	.	-14%
O=C(Nc1cccc(Cl)c1)c1cc(S(=O)(=O)N2CCCc3ccccc32)ccc1F	.	-3%
Cc1ccc(OCC(=O)N/N=C/C=C/c2ccco2)cc1C	-47%	50µM*
CN(C)CCCN(C(=O)CCc1ccccc1)c1nc2c(F)cccc2s1	-5%	4%
O=C(Cn1nc(Cl)nc1Cl)c1ccc(F)cc1	-1%	9%
Cc1ccc2c(c1)N(C(=O)CCC(=O)NCc1cccs1)CCO2	.	-6%
COc1ccc(C2CC(=O)N3CN(c4ccc(C)c(Cl)c4)CSC3=C2C#N)cc1OC (centres undefined)	-9%	50µM*
COc1cc(CCC(=O)NCc2ccc3c(c2)CCN3C(=O)c2ccc(F)cc2)cc(OC)c1OC	.	5%
